Screening data: PubChem, National Center for Advancing Translational Sciences (NCATS)
Only some compounds are listed: those with a hit (about 13% of all), similar ones and a draw of the others.
Cycloheximide cs: affects cycloheximide protein synthesis inhibition readout, counter-screen | cell reporter, cycloheximide protein synthesis inhibition counterscreen | max response, % | hit rate 12% among 300,000; in the data active = max response mostly above about 13%, no sharp cut-off; inactive = mostly below about 14%; also: read at 38.3 µM for the half of the compounds with a filed dose
Shiga toxin inh: inhibitors of Shiga toxin in Vero cells. hit rate 9.2% among 290,000. Vero cells, Shiga toxin protein synthesis inhibition reporter. inhibition, % at 38.7 µM; in the data active = inhibition mostly above about 28%, no sharp cut-off; inactive = mostly below about 43%
Marburg entry inh: Marburg virus entry inhibition. Marburg virus pseudotyped entry inhibition, cell reporter. hit rate 1.8% among 300,000. Potency, µM (series often up to 37.8 µM), most hits filed as inhibitors; calls by dose curve; tested in HEK293 cells
HCV inhibitor: inhibitors of hepatitis C virus infection | Huh7.5.1 HCVcc-Cre infection, luciferase reporter, 44 h | Potency, µM (doses to about 41.8 µM), most hits filed as inhibitors | hit rate 3.4% among 340,000 | AID 651820; active = well fitted inhibition curve with a large enough effect; inconclusive = small, poorly fitted or top-dose-only effect, or another doubt; inactive = no such curve, though single readings can be large or run the other way
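Infectious HCVcc-Cre (~0.5 moi) was added to cells just after compound, with cells seeded 4 h earlier at 1,000 per well. Luciferase activity after 44 h culture reported infection; substrate was incubated 15 min at room temperature before reading.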
FMDV antiviral: foot and mouth disease virus antiviral activity; FMDV antiviral cell-based qHTS; Potency, µM (titrated, usually from 57.9 µM), most hits filed as inhibitors; hit rate 1.2% among 410,000; calls by dose curve; tested in HEK293T cells; also: read-out not given here; nearly all actives have a fitted effect of over 45% in size
LASV entry inh: inhibitors of Lassa virus binding or cell entry; Lassa virus pseudotype entry inhibition, cell reporter; AID 540256; hit rate 1.2% among 300,000; Potency, µM (doses to about 37.9 µM), actives largely listed as inhibitors; calls by dose curve; tested in HEK293 cells; also: nearly all actives have a fitted effect of over 50% in size
A number is an active result; n = inactive; u = inconclusive; x = no result shown; ! = not confirmed by another sample; [ ] = dose if it differs, or a comment.

SMILES	Cycloheximide cs	Shiga toxin inh	Marburg entry inh	HCV inhibitor	FMDV antiviral	LASV entry inh
NS(=O)(=O)c1ccc(CCNCc2cc(Br)ccc2OCc2ccccc2)cc1	n	n	u	11µM	u	u
CCNc1ncc2nc(-c3cn(C)c4ccccc34)c(=O)n(CCC#N)c2n1	x	x	x	x	n	x
Cc1ccc(C(CC(=O)O)NC(=O)CCNC(=O)c2ccco2)cc1 (centres undefined)	x	x	n	n	n	n
O=C(CSc1nnc(-c2ccco2)c(-c2ccco2)n1)Nc1ccccc1	31.5	n	n	u	n	n
CSc1ccccc1OCc1cc(C(=O)N2CCN(Cc3nccn3C)CC2)no1	n	n	u	u	n	n
Cn1c(CN2CCCC2)nc2cc(NC(=O)c3ccc(Cl)cc3)ccc21	35	42	n	u	n	n
CCc1cc(=O)[nH]c(SCc2cccc3ccccc23)n1	n	n	x	n	n	x
Cc1nn(-c2ccccc2)c(Cl)c1/C=N/NC(=O)c1ccc(CNc2ccccc2)o1	25	44	n	u	n	u
Cc1ccc(NS(=O)(=O)c2c(C(=O)N3CCCCCC3)c(C)n(C)c2C)cc1F	x	x	x	x	n	n
CCS(=O)(=O)N1Cc2ccccc2CC1C(=O)NCCc1ccccc1 (centres undefined)	19.0	n	n	n	n	n
COc1ccccc1C(CNC(=S)NCc1ccccc1)N1CCCC1 (centres undefined)	n	n	5.62µM	n	n	n
CC1CN(S(=O)(=O)c2cccc(C(=O)Nc3ccc4c(c3)CCC4)c2)CC(C)O1 (centres undefined)	n	n	11µM	u	n	u
CCOc1ccc2nc(NC(=O)c3ccc(C)o3)sc2c1	x	x	u	u	n	8.9µM
COC(=O)c1cccc(Cn2nnc3ccccc3c2=O)c1	n	n	n	n	n	n
COc1ccc(S(=O)(=O)N2CCC(C(=O)NC3CC3)CC2)cc1C	n	n	u	n	n	n
COc1ccccc1NC(=O)Nc1cccc(NC(C)=O)c1	n	n	u	n	n	n
COc1ccc(CCNC(=O)c2ccc(Cl)cc2Cl)cc1	n	n	u	n	n	n
Cc1cnc(C(=O)N2CCc3c([nH]c4ccccc34)C2c2ccc(F)cc2)cn1 (centres undefined)	n	n	x	n	n	x
Cc1ccc(Cn2nc(-c3ccccc3)nc2-c2ccccc2)cc1	45	121	u	n	n	u
COc1c(Cl)cc(Cl)cc1/C=C(\C#N)c1nc2ccccc2[nH]1	x	x	x	x	u	n
COc1cccc(-c2ccc3c(c2)O[C@@H](CN(C)Cc2cncnc2)[C@@H](C)CN([C@H](C)CO)S3(=O)=O)c1	x	x	x	x	n	x
Brc1ccc2nc(CSc3ncn[nH]3)cn2c1	16	84	n	n	n	n
Cc1cc(C)n(CC(=O)N/N=C/c2cccs2)n1	40	79	n	n	n	u
COc1ccc(-c2c(-c3ccc(OC)nc3)c3ccccc3n2C)cc1	x	x	x	22.4µM	n	x
Cc1c(/C=N\NC(=O)c2cccc(F)c2)cnn1C	45	92	n	n	n	n
SMILES	Cycloheximide cs	Shiga toxin inh	Marburg entry inh	HCV inhibitor	FMDV antiviral	LASV entry inh
CCOC(=O)Cc1csc(NC(=O)/C=C/c2ccc(Br)o2)n1	n	n	x	u	u	x
CCOc1ccccc1C(=O)N[C@H](C(=O)OCc1cc(=O)oc2cc(C)ccc12)C(C)C	26	n	u	10µM	n	n
Cc1ccc(OC(=O)N2CCOCC2)cc1	30.4	48.3	u	n	n	n
Cc1ccnc(NS(=O)(=O)c2ccc(NC(=O)Cc3c(F)cccc3Cl)cc2)n1	n	n	x	n	n	x
O=C(c1nc2ccc(Cl)cn2c1CN1CCCC1)N1CCc2ccccc2C1	n	n	x	n	n	x
Cc1nc(Cl)cc(N/N=C/c2ccc(O)cc2)n1	19	49	x	n	n	x
Cc1ccc(O)c(C2=NNC(O)(C(F)(F)F)C2)c1 (centres undefined)	n	n	n	11µM	n	u
NC(=O)Cc1ccc(C(=O)c2ccc(Cl)cc2)s1	n	57	u	n	n	u
COc1ccc(-c2sc3ccccc3c2C#Cc2cncn2C)cc1	x	x	x	3.5µM	n	x
